Results on 22 compounds are retold here after PubChem BioAssay (NCI).

Each structure is given as a SMILES string. The panel holds about 83,000 compounds, 20% with a hit somewhere; the sample as a whole holds those more often.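 In brief: 96-well plates, 48 h treatment, single concentration, percent growth endpoint.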 Values without a mark were called inactive. Calls of active or inactive are those of the source. Rule for the calls: active = growth percent below 10; inactive = the rest.

What all share (experiment): NCI-60 one-dose screen, 48 h (100 = growth as untreated, 0 = no growth, -100 = all killed)
In test [1] the test system is NCI-H23 lung. To be noted: 10 µM unless noted.
Test [2] concerns NCI-H226 lung. To be noted: 10 µM unless noted.
For test [3], the system named is NCI-H322M lung. To be noted: 10 µM unless noted.
Test [4] deals with HOP-62 NSCLC. To be noted: 10 µM unless noted.
Test [5] has as its system NCI-H460 lung. Particulars: 10 µM unless noted.
Test [6] deals with HOP-92 NSCLC. To be noted: 10 µM.
In test [7] the test system is NCI-H522 lung. To be noted: 10 µM unless noted.
For test [8], the system named is A549/ATCC NSCLC. Particulars: 10 µM unless noted.
Test [9] deals with 786-0 renal. To be noted: 10 µM unless noted.
The subject of test [10] is COLO 205 colon. To be noted: 10 µM unless noted.

As to `O=C1[C@H]2Cc3c([nH]c4ccccc34)[C@@H](c3ccc(Cl)cc3)N2C(=O)CN1C1CCN(Cc2ccccc2)CC1`, the growth in test [1] was 73.8%; in [2], 49%; in test [3], 57.1%; in [4] it was 74.8%; in test [5], 29.8%; in [6], 42.5%. For the same compound, the growth in test [7] is 81.1%; in test [8], 43.8%; in [9], 64.3%; in test [10], 50.6%.
As for `O=C(O)c1ccc(-n2cc(CNc3cc(F)c(F)c(F)c3)c(-c3ccc(F)cc3)n2)cc1`, the growth in test [1] was 90%; in test [2] it was 101%; in [3], 98%; in test [4], 113%; in test [5] it was 97.1%; in test [6] it was 108%. For the same compound, the growth in test [7] was 90.1%; in test [8], 77.8%; in [9], 109%; in test [10], 131%.
On to `CC(c1ccccc1)N1CSc2nc3ncncc3n2C1` (stereo not given), for which the growth was 24.1% in [1]; 48.8% in [2]; 40.9% in test [3]; 26.9% in test [4]; 51.2% in test [5]; 65.5% in [6]. For the same compound, the growth is 38.2% in [7], 72% in [8], 29.6% in test [9] and 32.8% in test [10].
On to `COc1ccccc1NCc1cccn1Cc1ccc(F)cc1`, for which the growth in [1] was 96.6%; in test [2], 90.4%; in [3], 92.5%; in test [4], 92%; in [5], 103%; in test [6], 81.5%. Further, the growth in [7] is 79.5%; in test [8], 101%; in [9], 92.8%; in test [10], 110%.
Turning to `Cc1c(Cl)cccc1S(=O)(=O)Nc1ccc2c(c1)C(=O)N(C1CCC(=O)NC1=O)C2=O` (stereo not given), the growth in test [1] is 102%; in test [2], 66.6%; in test [3] it was 88.8%; in test [4], 73.5%; in test [5], 111%; in [6], 49%. In addition, the growth in test [7] was 94.2%; in test [8] it was 104%; in [9] it was 78.9%; in [10], 62.3%.
For the compound `C=C(C=O)[C@@H]1CC[C@]2(COC(C)=O)CC[C@]3(C)C(CC[C@@H]4[C@@]5(C)CC[C@H](OC(C)=O)C(C)(C)[C@@H]5CC[C@]43C)[C@@H]12` (stereo not given in full), the growth in [1] was -22.4% (active); in [2], -55.5% (active); in [3], 40.5%; in [4] it was 80.6%; in [5], -23.2% (active); in [6] it was -78.8% (active). Also, the growth in test [7] is -35.5% (active); in test [8] it was 36.5%; in [9] it was 2.99% (active); in test [10], -8.44% (active).
For the compound `CCCCc1nc(/C=N/Nc2nc(Nc3ccccc3)nc(Nc3ccc(S(N)(=O)=O)cc3)n2)c(Cl)[nH]1`, the growth in test [1] is 101%; in test [2] it was 99%; in test [3], 99.1%; in [4], 101%; in test [5], 100%; in [6] it was 60.1%. Moreover, the growth is 41.9% in [7], 108% in test [8], 95.3% in [9] and 72% in test [10].
In the case of `COc1ccc(NC(=O)CSc2nnc(-c3ccc4nc(-c5ccccc5)[nH]c4c3)o2)cc1`, the growth in test [1] is 96.3%; in test [2] it was 96.2%; in test [3] it was 98%; in test [4], 101%; in [5], 99.8%; in [6], 99.4%. For the same compound, the growth in test [7] was 94.2%; in test [8], 101%; in test [9], 96.3%; in test [10] it was 108%.
Turning to `Cc1ccc(NC(=S)NNC(=S)Nc2ccc(C)cc2)cc1`, the growth is 95.2% in [1]; 103% in test [2]; 96.7% in [3]; 97.8% in test [4]; 112% in test [5]; 93.1% in test [6]. The growth is 93.4% in test [7], 105% in [8], 89.6% in [9] and 115% in test [10].
`Nc1cc(F)ccc1NC(=O)c1ccc(NC(=O)C/C=C/c2cccnc2)cc1`: the growth in test [1] was 62.5%; in test [2], 70.8%; in [3] it was 67%; in test [4] it was 48.7%; in [5], 56.8%; in test [6], 25.2%. The growth was 15.2% in test [7], 55.9% in [8], 72.6% in [9] and 21.2% in [10].
`O=S(=O)(NCCCNc1nccc(-n2cnc3ccccc32)n1)c1ccc(C(F)(F)F)cc1`: the growth was 91.3% in [1]; 77.8% in test [2]; 103% in [3]; 87.1% in test [4]; 89.8% in [5]; 80.2% in test [6]. Moreover, the growth in [7] was 70%; in test [8], 86.3%; in test [9] it was 91.2%; in test [10] it was 96.4%.
For `CNC(=O)c1c(NC(=O)c2cccc(C(F)(F)F)c2F)sc2c1CCC(=O)C2`, the growth in test [1] is 8.64% (active); in [2] it was 16.2%; in test [3], 82.4%; in [4], 22.4%; in test [5], 7.32% (active); in test [6], -21.5% (active). Moreover, the growth in [7] is 4.78% (active); in test [8], 14.7%; in test [9], 18.1%; in test [10], -6.56% (active).
With `NC(N)=Nc1ccc(Oc2cccc(NC(N)=Nc3ccc(Cl)c(C(F)(F)F)c3)c2)cc1`, the growth is 60.2% in test [1]; 73% in test [2]; 64.6% in test [3]; 60.4% in test [4]; 26.8% in test [5]; 19.2% in test [6]. Moreover, the growth in test [7] was 39.6%; in test [8] it was 47.1%; in [9], 81%; in [10], 24.3%.
As for `NS(=O)(=O)c1ccc(-n2cc(CN3CCCCC3)nn2)cc1`, the growth is 107% in test [1]; 98.6% in test [2]; 107% in [3]; 106% in [4]; 105% in test [5]; 96.6% in [6]. Also, the growth in test [7] was 95.8%; in [8] it was 105%; in [9], 109%; in test [10], 119%.
Turning to `O=S(=O)(NCCNc1nccc(-n2cnc3ccccc32)n1)c1ccc(Br)cc1`, the growth was 97.3% in test [1]; 76.5% in test [2]; 107% in test [3]; 87.2% in test [4]; 101% in [5]; 74.2% in [6]. For the same compound, the growth is 87.2% in test [7], 100% in [8], 103% in [9] and 107% in test [10].
In the case of `Cn1ccnc1C(=O)/C=C/c1ccc(CNC(=O)c2ccc(S(F)(F)(F)(F)F)cc2)cc1`, the growth in test [1] is 3.4% (active); in [2], 27%; in [3], 7.63% (active); in [4], 17.5%; in test [5] it was -18.1% (active); in test [6], 74.3%. Moreover, the growth is 29.5% in test [7], 16% in [8], 13.1% in test [9] and 41.8% in test [10].
As for `COc1ccc(NC(=O)CSc2nnc(-c3ccc4nc(-c5ccc(OC)c(OC)c5)[nH]c4c3)o2)cc1OC`, the growth in test [1] was 80.6%; in test [2], 93.1%; in test [3], 89.4%; in [4], 98.8%; in [5] it was 102%; in test [6], 85.6%. Also, the growth is 95.1% in [7], 101% in [8], 105% in [9] and 113% in test [10].
Consider `COc1ccc(/C=C(/C)c2ccc3ccc(OC)cc3[o+]2)c(O)c1`, for which the growth was 53.2% in [1]; 70.9% in test [2]; 94.7% in test [3]; 92.1% in test [4]; 81.5% in [5]; 66.7% in test [6]. For the same compound, the growth in test [7] was 53.1%; in test [8], 102%; in test [9], 88.9%; in test [10], 115%.
In the case of `O=C(CNc1nc(-c2cccc([N+](=O)[O-])c2)cs1)Nc1cccc([N+](=O)[O-])c1`, the growth in test [1] was -29.7% (active); in test [2], -35.9% (active); in test [3], 58.9%; in test [4] it was 17.3%; in [5], -15.7% (active); in test [6] it was -39.4% (active). In addition, the growth in test [7] was -36.2% (active); in test [8], -19% (active); in test [9] it was -13.6% (active); in test [10] it was -30.8% (active).
In the case of `O=C1CCC(N2C(=O)c3ccc(NS(=O)(=O)c4ccccc4OC(F)(F)F)cc3C2=O)C(=O)N1` (stereo not given), the growth was 107% in test [1]; 44.7% in test [2]; 46.1% in test [3]; 6.09% (active) in test [4]; 115% in test [5]; -2.41% (active) in test [6]. The growth was 69.3% in test [7], 78.7% in test [8], 47.6% in [9] and 20.5% in test [10].
As for `O=S(=O)(Oc1ccc(-c2nnc(Nc3ccccc3)s2)cc1)C(F)(F)C(F)(F)C(F)(F)C(F)(F)C(F)(F)C(F)(F)F`, the growth is 100% in test [1]; 99.6% in [2]; 113% in test [3]; 103% in [4]; 103% in test [5]; 101% in test [6]. Besides, the growth in test [7] is 95.9%; in test [8], 101%; in test [9], 108%; in [10] it was 104%.
Consider `COc1c(N2CC3CCCNC3C2)c(F)cc2c(=O)c(C(=O)N/N=C/c3ccc(N(C)C)cc3)cn(C3CC3)c12` (stereo not given), for which the growth was 69.1% in test [1]; 98.5% in test [2]; 93.6% in [3]; 91.9% in test [4]; 78.3% in test [5]; 69.5% in test [6]. In addition, the growth in test [7] is 73%; in [8] it was 88.7%; in test [9], 37.7%; in test [10] it was 104%.
